PubChem BioAssay AID492998 (Southern Research Specialized Biocontainment Screening …, 2010)
Hit rate of the full screen: of about 2,300 compounds, about 550 (24%) were called active. No rule for the calls is given here. Only a sample is shown. Entries that show only a call come without a potency. Potency and affinity values are given separately.

Assay: Vero E6 cell cytotoxicity, dose response, cytotoxicity control for non-replicating M. tuberculosis project, secondary assay (AID 492998)
Details: series mostly up to 20 µM
With `CC1=NN(C(=O)COc2ccccc2C)C(O)(c2ccc(Cl)cc2)C1` (stereo not drawn) the outcome was “inactive”.
In the case of `Cc1cc(Cl)ccc1NNC(=O)c1c(C)noc1C`, the outcome is reported as “inactive”.
With `O=C(N/N=C/c1ccccn1)c1cccc([N+](=O)[O-])c1` the outcome was “inactive”.
In the case of `COc1cccc(OCCNC(=O)c2cc([N+](=O)[O-])cc([N+](=O)[O-])c2)c1`, the outcome is reported as “inactive”.
For `Cc1ccc(CSCCNC(=O)c2cccc([N+](=O)[O-])c2)cc1`, the outcome was “inactive”.
For `O=C(N/N=C/C=C/c1cccc([N+](=O)[O-])c1)c1ccncc1`, the outcome was “inactive”.
For `COc1ccc(C(=O)NN/C(C)=C/C(=O)c2ccccc2)cc1`, the outcome was “inactive”.
In the case of `O=C(Oc1cccc2cccnc12)c1cccc([N+](=O)[O-])c1`, the outcome is reported as “inactive”.
For `O=C(c1ccco1)N1CCN(c2ccc(F)cc2)CC1`, the outcome was “inactive”.
With `CCOC(=O)C(=O)Cc1nc2ccccc2s1` the outcome was “inactive”.
With `C=C1CCC[C@]2(C)C[C@H]3OC(=O)C(CNC(C)CCCC(C)C)[C@H]3CC12` (stereo partly drawn) the outcome was “inactive”.
In the case of `COc1ccc([C@@]2(O)c3c(ccc(CC=C(C)C)c3O)NC(=O)[C@@H]2OC)cc1`, the outcome is reported as “inactive”.
With `COc1ccccc1C(c1nnnn1Cc1ccccc1)N1CCC(C(N)=O)CC1` (stereo not drawn) the outcome was “inactive”.
For `Cc1ccc(-c2nnc(SCC#CCOC(=O)c3ccco3)o2)cc1`, the outcome was “inactive”.
For `O=C(Cc1ccc(F)cc1)Nc1ccc(Cl)cn1`, the outcome was “inactive”.
For `O=C1N(c2ccc3c(c2)OCCO3)C(c2ccccc2)C1(F)F` (stereo not drawn), the outcome was “inactive”.
With `CCCCNC(=O)Cc1ccc(C)cc1` the outcome was “inactive”.
In the case of `CC(C)(C)c1ccc2c(c1)OC(C(=O)N/N=C\c1ccccn1)CO2` (stereo not drawn), the outcome is reported as “inactive”.
With `CC(C)NC(=O)C1COc2ccccc2O1` (stereo not drawn) the outcome was “inactive”.
In the case of `O=C(Nc1ccc([N+](=O)[O-])cc1)C1COc2ccccc2O1` (stereo not drawn), the outcome is reported as “inactive”.
For `Cn1cccc1/C=N\NC(=O)C1COc2ccccc2O1` (stereo not drawn), the outcome was “inactive”.
With `O=C(Nc1cccc(Cl)c1)C1COc2ccccc2O1` (stereo not drawn) the outcome was “inactive”.
In the case of `O=C(N/N=C\c1ccc([N+](=O)[O-])o1)C1COc2ccccc2O1` (stereo not drawn), the outcome is reported as “inactive”.
With `Clc1ccc(CN2C3=NCCCN3c3ccccc32)cc1` the outcome was “inactive”.
For `C#CCOc1coc(COC(=O)c2ccccc2)cc1=O`, the outcome was “inactive”.
For `Cc1ccc(C(C)NC(=O)c2cc3ccccc3oc2=O)cc1C` (stereo not drawn), the outcome was “inactive”.
In the case of `COC(=O)C1=C(C)N(Cc2ccccc2)C(=NCc2ccccc2)N[C@H]1c1cccc(F)c1`, the outcome is reported as “inactive”.
In the case of `CC(OC(=O)c1ccc2c(=O)n3c(nc2c1)CCCCC3)C(=O)Nc1ccc(Cl)cn1` (stereo not drawn), the outcome is reported as “inactive”.
For `CCOC(=O)Cn1cc(C#N)c2ccccc21`, the outcome was “inactive”.
With `O=C(NCc1nnc(SC/C=C/c2ccccc2)o1)c1ccco1` the outcome was “inactive”.
In the case of `CCCC(C)C(=O)Nc1ccc(Cl)cn1` (stereo not drawn), the outcome is reported as “inactive”.
In the case of `CC(C)(C)OC(=O)NCCc1nnc(S(=O)(=O)Cc2ccc(Cl)cc2Cl)o1`, the outcome is reported as “inactive”.
With `Nc1nc2ccccc2n1CCOc1ccc(Br)cc1` the outcome was “inactive”.
With `CCOC(=O)c1csc(COc2ccccc2Cl)n1` the outcome was “inactive”.
With `Nc1nc2ccccc2n1CCOc1ccccc1Cl` the outcome was “inactive”.
In the case of `O=C(Nc1nc2ccccc2n1CCN1CCCC1)C1CCCCC1`, the outcome is reported as “inactive”.
With `O=C(Nc1ccc(-c2nc3ccccc3c(=O)o2)cc1)c1ccco1` the outcome was “inactive”.
With `Cn1c(CNc2ccccc2O)nc2ccccc21` the outcome was “inactive”.
For `O=C(COC(=O)c1cccs1)NCCC1=CCCCC1`, the outcome was “inactive”.
For `O=C(OCC(=O)N1CCc2ccccc21)c1ccc([N+](=O)[O-])cc1`, the outcome was “inactive”.
With `CN(C)CCN1C(=O)c2oc3ccccc3c(=O)c2C1c1cccc(Br)c1` (stereo not drawn) the outcome was “inactive”.
For `COC(=O)COc1cccc(NC(=O)COc2ccccc2)c1`, the outcome was “inactive”.
For `COc1ccc(OC(=O)c2cc3ccccc3o2)cc1`, the outcome was “inactive”.
With `CC(=O)c1ccc(OCC(=O)Nc2ccc3c(c2)CCC3)cc1` the outcome was “inactive”.
With `CC(=O)c1ccc(NC(=O)CCc2ccc(C)o2)cc1` the outcome was “inactive”.
In the case of `CC1=NN(C(=O)c2ccccc2F)C(O)(c2ccc(Cl)cc2)C1` (stereo not drawn), the outcome is reported as “inactive”.
In the case of `Clc1cccc(/C=N\Nc2nccs2)c1`, the outcome is reported as “inactive”.
For `Cc1ccc(OCC(=O)OCc2c(C)noc2C)cc1C`, the outcome was “inactive”.
In the case of `CCOC(=O)CN1NC2(CCCC(C)C2)NC1=S` (stereo not drawn), the outcome is reported as “inactive”.
In the case of `Clc1c(OCCCn2ccnc2)ccc2ccccc12`, the outcome is reported as “inactive”.
In the case of `C=CCn1c(=O)c(C(=O)Nc2cccnc2)c(O)c2ccccc21`, the outcome is reported as “inactive”.
With `CCn1c(=O)c(C(=O)Nc2ncccc2C)c(O)c2ccccc21` the outcome was “inactive”.
With `Cn1c(=O)c(Oc2ccc(Cl)cc2)c(O)c2ccccc21` the outcome was “inactive”.
In the case of `Cc1cccnc1NC(=O)c1c(O)c2ccccc2n(C)c1=O`, the outcome is reported as “inactive”.
With `COc1ccc(C(O)CNc2ccc(C)cc2)cc1` (stereo not drawn) the outcome was “inactive”.
For `COc1ccc(NC(=O)c2nc3ccccc3s2)cc1`, the outcome was “inactive”.
For `CC(C)c1cc(C(=O)N/N=C/C=C/c2ccccc2)n[nH]1`, the outcome was “inactive”.
With `O=C(COc1ccccc1)Nc1ccc(Cl)cn1` the outcome was “inactive”.
For `O=C(NCc1ccccc1CN1CCCC1)c1cc2ccccc2o1`, the outcome was “inactive”.
In the case of `O=Cc1ccnc(-c2ccc(OC(=O)c3ccco3)cc2)n1`, the outcome is reported as “inactive”.
For `CCC1CCc2sc(C(=O)NCC3CCCO3)cc2C1` (stereo not drawn), the outcome was “inactive”.
With `CCOc1cc(C=O)cc(N=Nc2cccc([N+](=O)[O-])c2)c1O` the outcome was “inactive”.
For `O=C(COc1ccc2ccccc2c1Br)N1CCCC1`, the outcome was “inactive”.
For `CCCn1c(=O)c(C(=O)N/N=C/c2ccccc2F)c(O)c2ccccc21`, the outcome was “inactive”.
For `Nc1nonc1C(=O)N/N=C/c1ccc([N+](=O)[O-])o1`, the outcome was “inactive”.
For `CC1=NN(C(=O)c2ccoc2C)C(O)(C(F)(F)F)C1` (stereo not drawn), the outcome was “inactive”.
In the case of `COC(=O)C(O)(c1ccc(NC(=S)NC(=O)c2ccccc2)cc1)C(F)(F)F` (stereo not drawn), the outcome is reported as “inactive”.
In the case of `CCOC(=O)Nc1ccc2c(c1)N(C(=O)CCCl)c1ccccc1[S@]2=O`, the outcome is reported as “inactive”.
In the case of `C=CCn1c(O)c(C(C)=Nc2ccc(C(=O)OCC)cc2)c(=O)[nH]c1=O`, the outcome is reported as “inactive”.
For `CCCCNC(=O)Nc1nnc(-c2ccc(Cl)cc2)o1`, the outcome was “inactive”.
For `CCOC(=O)c1ccc(NC2OC(=O)c3ccccc32)cc1` (stereo not drawn), the outcome was “inactive”.
In the case of `C=CCN=C1SC(CC)C(=O)N1S(=O)(=O)c1ccc(C)cc1` (stereo not drawn), the outcome is reported as “inactive”.
In the case of `Cc1ccc(C(=O)CCC2CCCC2=O)cc1` (stereo not drawn), the outcome is reported as “inactive”.
